Measurements as given in PubChem BioAssay (NCI).
The panel holds about 79,000 compounds, 15% with a hit somewhere; the sample as a whole holds those more often. Cut-off read from the data, not from the text of the source: active = growth inhibition above about 70%; inactive = the rest.

How the values were obtained:
[1] = NCI Yeast Anticancer Drug Screen. Data for the rad50 strain (AID 155);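 note: 0% = growth of vehicle-only cultures of the same strain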; details: S. cerevisiae rad50 strain growth inhibition; at 50.0 µM; stronger effect = higher value
How it was run: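 DNA repair mutant yeast, compound exposure, growth read-out; inhibition is taken relative to vehicle.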

[2] = NCI Yeast Anticancer Drug Screen. Data for the mec2-1 strain (AID 157); details: S. cerevisiae mec2-1 strain, at 50.0 µM, stronger effect = higher value
How it was run: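 Readout is yeast growth inhibition, normalised to vehicle-treated controls, in the mec2-1 strain exposed to compound.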

[3] = NCI Yeast Anticancer Drug Screen. Data for the sgs1 mgt1 strain (AID 161);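 note: 0% = growth of cultures given vehicle only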; details: S. cerevisiae sgs1 mgt1 strain, at 50.0 µM, stronger effect = higher value
How it was run: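 This yeast growth screen uses a strain with defined DNA-repair lesions; compound-treated growth is compared with vehicle-treated growth.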

[4] = NCI Yeast Anticancer Drug Screen. Data for the cln2 rad14 strain (AID 165);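 note: 0% = growth equal to vehicle treated cultures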; details: S. cerevisiae cln2 rad14 strain, at 50.0 µM, stronger effect = higher value
How it was run: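 Relative to vehicle controls, growth inhibition of compound-treated cln2 rad14 yeast was recorded.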

[5] = NCI Yeast Anticancer Drug Screen. Data for the bub3 strain (AID 167); details: S. cerevisiae bub3 mutant strain, at 50.0 µM, stronger effect = higher value
How it was run: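 In this screen, a yeast mutant lacking normal mitotic checkpoint function is challenged with compound. Relative growth versus vehicle gives the inhibition value.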

[6] = NCI Yeast Anticancer Drug Screen. Data for the mlh1 rad18 strain (AID 175); details: S. cerevisiae mlh1 rad18 strain growth inhibition; at 50.0 µM; stronger effect = higher value
How it was run: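 Test agents were incubated with a yeast strain of defined genotype (DNA damage repair defect). Inhibition of growth was derived by comparison with vehicle-exposed cultures.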

Measured: growth inhibition

CCCCCCC1(C=O)C(=O)NC(=O)N1C (stereo unspecified)
inactive: [1] 10.3% | [2] 9.65% | [3] 6.45% | [4] 13.3% | [5] 4.1% | [6] -0.35%

NC(=O)C(CCc1ccccc1)(CCc1ccccc1)c1ccc2ccccc2c1
inactive: [1] 19.5% | [2] 11.2% | [3] -2.85% | [4] 6.6% | [5] 29.8% | [6] 46%

ClC1=CC(Cl)=C2N=C(N3CCCC3)N=C3N=C(C(Cl)(Cl)Cl)N=C1N32
inactive: [1] -2.8% | [2] 22.6% | [3] 3.6% | [4] -13.4% | [5] 3.2% | [6] -20.4%

C(/C=N/NC1=NCCCCN1)=N\NC1=NCCCCN1
inactive: [1] -6.7% | [2] -13% | [3] -9.05% | [4] 4.5% | [5] -13.6% | [6] -11.2%

O=COC1CCCCCC1
inactive: [1] -8.55% | [2] -28.9% | [3] -11.1% | [4] 7.9% | [5] -5.9% | [6] 12.9%

O=C(O)Cn1c(=O)n(CC(=O)O)c2ccccc21
inactive: [1] 6.85% | [2] -4.95% | [3] -4.2% | [4] -10% | [5] 3.25% | [6] -7.65%

CCC1(O)CCCCC1
inactive: [1] -16.4% | [2] -23.4% | [3] -30.1% | [4] -37.9% | [5] -18.6% | [6] -21.7%

C1=C(Oc2ccccc2)C2CC1C1CCCC21 (stereo unspecified)
inactive: [1] -7.85% | [2] -21.4% | [3] -2.65% | [4] 2.05% | [5] -5.95% | [6] 1.85%

c1ccc(CC2COC(c3cccs3)=N2)cc1 (stereo unspecified)
inactive: [1] 26.9% | [2] -13.2% | [3] 21.6% | [4] 18.1% | [5] 31.2% | [6] 9%

CCCCCc1cc(O)cc2c1Oc1cc(O)cc(C(=O)CCCC)c1C(=O)O2
inactive: [1] 4% | [2] -17.2% | [3] 8.6% | [4] -9.9% | [5] -9.4% | [6] -14.2%

COc1c(C)cc(Cc2ccc3c(c2)OCO3)cc1C
inactive: [1] -7.8% | [2] -12.9% | [3] 4.2% | [4] -22% | [5] -10.6% | [6] -5.3%

Nc1nc2nc(N=Nc3ccccc3)[nH]c2c(=O)[nH]1
inactive: [1] 21.5% | [2] -1.9% | [3] 8.3% | [4] 9.25% | [5] 5.45% | [6] 8.9%

CCN(CC)CCNC1=CC(=S)NC(C)(C)C1
inactive: [1] -13.7% | [2] 10.6% | [3] -2.6% | [4] -4.2% | [5] -1.9% | [6] -6.05%

O=C(Oc1c([N+](=O)[O-])cc(-c2ccccc2)cc1[N+](=O)[O-])c1ccccc1
inactive: [1] 22.7% | [2] 18.1% | [3] 9.05% | [4] 13.1% | [5] 20.1% | [6] 35.6%

Clc1ccc(Cl)c(NNc2cc(Cl)ccc2Cl)c1
inactive: [1] -29.1% | [2] -45.5% | [3] -3.9% | [4] -0.9% | [5] -39.5% | [6] -34.5%

O=c1c2[nH]cnc2ncn1Cc1ccccc1
inactive: [1] 0.95% | [2] 1.35% | [3] 0.3% | [4] -32.5% | [5] -20.6% | [6] -6.25%

CC(C)NCC(O)c1ccc(O)c2ncccc12 (stereo unspecified)
inactive: [1] 1.95% | [2] 24.3% | [3] 5.9% | [4] 5.15% | [5] -22.1% | [6] -7.15%

CC1(S)CCC2CC1C2(C)C (stereo unspecified)
inactive: [1] -15.7% | [2] -54.1% | [3] -35% | [4] 4.95% | [5] -27.4% | [6] -12.1%

O=[N+]([O-])c1ccc(N(CCO)CCO)nc1
inactive: [1] -15.7% | [2] -76.6% | [3] 5.15% | [4] 19.5% | [5] -19.3% | [6] -17.8%

Cc1ccc(S(=O)(=O)NC(=O)NCCCS(C)=O)cc1 (stereo unspecified)
inactive: [1] -3.5% | [2] -6.5% | [3] 6.8% | [4] -7.8% | [5] 2.9% | [6] 10.3%

COC(=O)N(c1ccccc1)c1ccccn1
inactive: [1] -16.6% | [2] -9.95% | [3] -10.2% | [4] 10.7% | [5] 4.3% | [6] -22.6%
